Source: PubChem BioAssay AID504773 (Broad Institute, 2011)
Measured potencies and affinities stand elsewhere. Calls of active or inactive are those of the source.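 How the source made its calls: active means polarization signal falls with dose and the fitted half-maximal concentration is at or below ten times the sample's top valid dose; inconclusive means flat curve at 30 to 70% inhibition, or poor fit; inactive means signal rises, flat within 30%, or potency beyond limit.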

The compounds below were run against Golgi-associated PDZ and coiled-coil motif-containing protein (Homo sapiens) (UniProt Q9HD26) (assay: potency against CAL PDZ-peptide interaction – biochemical, fluorescence polarization, Cerulean-tagged CAL PDZ, cherry-picks, dose response (AID 504773)). Details: CAL PDZ-peptide binding, 1 h; series mostly up to 50 µM.

outcome, inactive:
Cc1nn(C)c(C)c1S(=O)(=O)N1CCC(CO)(CC2CCCCO2)CC1 (configuration not stated), O=C1c2ccccc2C(=O)N1CSc1nnnn1-c1ccccc1, CCOC(=O)C1(CCOc2ccccc2)CCN(CC(O)CO)CC1 (configuration not stated), Cc1ccc(S(=O)(=O)N2CCN(C(=O)c3ccccn3)CC2)cc1, Cn1c(=O)c2c(nc(SCC(=O)NCC3CCCO3)n2Cc2ccc(F)cc2)n(C)c1=O (configuration not stated), Cc1ccc(NC(=O)N2CCCC2C(=O)NCC2CCCO2)cc1 (configuration not stated), O=C(OCC(=O)N1CCOCC1)c1ccc[nH]c1=O, O=C(NCCc1cnc[nH]1)c1cccs1, CSc1ccccc1NC(=O)C1CC(c2c(F)cccc2Cl)=NO1 (configuration not stated), Cc1ccc(S(=O)(=O)N2CCN(C(=O)c3cc(=O)c4ccccc4o3)CC2)cc1, Cc1cc(Cl)c(Cl)cc1S(=O)(=O)NCCCn1ccnc1, COc1ccc(-n2c(=S)[nH]c3c(sc(=S)n3-c3ccccc3)c2=O)c(OC)c1, COc1ccc(C(=O)Nc2ccc(S(=O)(=O)N3CCCC3)cc2)cc1[N+](=O)[O-], COc1ccc(Nc2cccccc2=O)cc1, C=CCOc1c(Cl)cc(CNn2cn[nH]c2=S)cc1OC, Cc1[nH]c2ccccc2c1C(=O)CSc1nc2ncc(Cl)cc2[nH]1, CC(C)c1ccc(CNC(=O)C(=O)NCCCn2ccnc2)cc1, Cc1ccc2nc(NC(=O)COC(=O)c3ccncc3)sc2c1, C=CCN1C(=O)/C(=C/c2ccsc2)SC1=S, O=C(O)CC1(CC(=O)Nc2ccc(Br)cc2)CCCCC1, Cc1nc2ccc(Br)cn2c1C(=O)N/N=C\c1ccc(C(C)C)cc1, O=C(NCc1ccccn1)c1ccc(NS(=O)(=O)c2ccccc2)cc1, COCCN(C(=S)Nc1ccccc1OC)C1CCN(C(C)C)CC1, O=C(NCCN1C(=O)S/C(=C\c2ccc(Cl)c(Cl)c2)C1=O)C1COc2ccccc2O1 (configuration not stated), CCCSC1=N/C(=C\c2ccc([N+](=O)[O-])o2)C(=O)S1, CC(C)CNC(=O)CN1C(=O)NC(Cc2c[nH]c3ccccc23)C1=O (configuration not stated), COc1ccc(Oc2nc3c(c(=O)n(C)c(=O)n3C)n2C)cc1, FC(F)(F)c1cc(-c2cccs2)nc2ncnn12, O=C(COC(=O)c1ccccc1C(=O)N1CCN(c2ccccc2)CC1)NCc1ccccc1, CC(C)CNC(=O)COC(=O)CCC(=O)c1ccc(Cl)cc1, O=C(CN1C(=O)NC2(CCCC2)C1=O)Nc1ccc(F)c(F)c1F, O=C(NCc1ccccc1)c1cc2ccc(O)cc2oc1=O, CCN(CC(=O)Nc1cc(Cl)cc(Cl)c1)CC(=O)NC1CCS(=O)(=O)C1 (configuration not stated), CCN(CCCn1c(=S)[nH]c2ccc(N3CCOCC3)cc2c1=O)c1ccccc1, Cc1ccc(CNC2CCCCC2)s1, Cc1cccc(N(Cc2cc(=O)[nH]c3ccccc23)C(=O)C(C)C)c1, c1cc(-c2nnc(-c3ccncc3)o2)ccn1
